In ChEMBL document CHEMBL4513141, “CO-ADD screening of NIH (USA) - Clinical Collection” (2021):
Measured potencies and affinities stand elsewhere.

Legend:
Klebsiella pneumoniae = conditions: Concentration 20 uM; ASSAY_TEST Inhibition of Bacterial Growth; detection method Absorption (OD600); MEDIA CAMHB; plate type 384well; NBS; CORNING #3640; time 18 hr
Candida albicans = conditions: 20 µM
Cryptococcus neoformans = conditions: Concentration 20 uM; ASSAY_TEST Inhibition of Fungal Growth; detection method Resazurin; Absorption (OD600-OD570); plate type 384well; NBS; CORNING #3640

| SMILES | Inhibition (Klebsiella pneumoniae) [%] | Inhibition (Candida albicans) [%] | Inhibition (Cryptococcus neoformans) [%] |
| --- | --- | --- | --- |
| C[C@H](CS)C(=O)N1CCC[C@H]1C(=O)O [CAPTOPRIL] | 9.36 | 2.59 | 1.67 |
| CC(N/C(=N\C#N)Nc1ccncc1)C(C)(C)C.O (stereo unspecified) | 0.13 | 1.29 | -6.76 |
| CC(C)(C)NCC(O)c1ccc(O)c(CO)c1.CC(C)(C)NCC(O)c1ccc(O)c(CO)c1.O=S(=O)(O)O (stereo unspecified) [ALBUTEROL SULFATE] | 17.78 | 3.1 | -3.67 |
| O=C(O)c1cc2ccccc2c(Cc2c(O)c(C(=O)O)cc3ccccc23)c1O.OCCOCCN1CCN(C(c2ccccc2)c2ccc(Cl)cc2)CC1 [HYDROXYZINE PAMOATE] | 14.51 | 5.15 | 7.04 |
| C/C=C1/[C@H]2C=C(C)C[C@]1(N)c1ccc(O)nc1C2 | 13.99 | 2.85 | -7.02 |
| CC(CCc1ccccc1)NCC(O)c1ccc(O)c(C(N)=O)c1.Cl (stereo unspecified) [LABETALOL HYDROCHLORIDE] | 19.39 | 4.68 | -9.04 |
| CNCCCC12CCC(c3ccccc31)c1ccccc12.Cl [MAPROTILINE HYDROCHLORIDE] | 10.44 | 3.58 | -10.89 |
| Cc1nccn1CC1CCc2c(c3ccccc3n2C)C1=O (stereo unspecified) [ONDANSETRON] | 11.11 | 4.72 | -0.32 |
| CC1(C)O[C@@H]2[C@@H](CO[C@@]3(COS(N)(=O)=O)OC(C)(C)O[C@@H]23)O1 [TOPIRAMATE] | 6.32 | 2.83 | -6.94 |
| O=c1cnn([C@@H]2O[C@H](CO)[C@@H](O)[C@H]2O)c(=O)[nH]1 [6-AZAURIDINE] | 4.69 | 7.12 | 7.24 |
| CCC(=C(c1ccccc1)c1ccc(OCCN(C)C)cc1)c1ccccc1 | 0.16 | 5.96 | 1.89 |
| CC1=C(CC(=O)O)c2cc(F)ccc2/C1=C\c1ccc([S+](C)[O-])cc1 (stereo unspecified) | 14.02 | 3.98 | -1.21 |
| COCC1=C(C(=O)OC(C)OC(=O)OC(C)C)N2C(=O)[C@@H](NC(=O)/C(=N\OC)c3csc(N)n3)[C@H]2SC1 (stereo partly specified) [CEFPODOXIME PROXETIL] | 5.41 | 4.56 | 0.11 |
| COc1cc(C)nc(-n2nc(C)cc2OC)n1 [EPIRIZOLE] | 10.39 | -0.63 | 1.6 |
| CCC(C)(C)C(=O)O[C@H]1C[C@@H](C)C=C2C=C[C@H](C)[C@H](CC[C@@H]3C[C@@H](O)CC(=O)O3)[C@H]21 [SIMVASTATIN] | -2.13 | 14.8 | 3.41 |
| Cc1ccc(Cl)c(Nc2ccccc2C(=O)[O-])c1Cl.O.[Na+] [MECLOFENAMATE SODIUM] | 12.39 | 8.09 | 1.36 |
| CCOC(=O)N1CCC(=C2c3ccc(Cl)cc3CCc3cccnc32)CC1 [LORATADINE] | 12.62 | 2.41 | -7.17 |
| Cc1cccc(CCN2CCC(C(=O)c3ccc(NS(C)(=O)=O)cc3)CC2)n1.Cl.Cl | 0.58 | 2.81 | -8.23 |
| CO[C@H]1O[C@@H]2O[C@@]3(C)CC[C@H]4[C@H](C)CC[C@@H]([C@H]1C)[C@@]24OO3 | 9.17 | 19.1 | 6.04 |

| SMILES | Inhibition (Klebsiella pneumoniae) [%] | Inhibition (Candida albicans) [%] | Inhibition (Cryptococcus neoformans) [%] |
| --- | --- | --- | --- |
| O=C(O)c1cc(-c2ccc(F)cc2F)ccc1O [DIFLUNISAL] | 3.43 | 13.4 | -3.56 |
| CCc1nn(CCCN2CCN(c3cccc(Cl)c3)CC2)c(=O)n1CCOc1ccccc1.Cl [NEFAZODONE HYDROCHLORIDE] | 1.06 | 2.01 | -2.69 |
| CCCC(CCC)C(=O)O [VALPROIC ACID] | 1.95 | 5.05 | -4.42 |
| CNCC[C@@H](Oc1ccccc1C)c1ccccc1.Cl [ATOMOXETINE HYDROCHLORIDE] | 2.35 | 3.59 | 5.55 |
| O=C(CCNNC(=O)c1ccncc1)NCc1ccccc1 [NIALAMIDE] | 13.86 | 4.06 | -3.3 |
| CC(C)[C@H]1CC[C@H](C(=O)N[C@H](Cc2ccccc2)C(=O)O)CC1 [NATEGLINIDE] | 12.08 | 4.05 | -0.58 |
| N#Cc1ccc(C(c2ccc(C#N)cc2)n2cncn2)cc1 [LETROZOLE] | 9.79 | 2.89 | -8.63 |
| CC(C)Oc1ccc2c(=O)c(-c3ccccc3)coc2c1 [IPRIFLAVONE] | 12.22 | 3.92 | 2.68 |
| CN(C)CCOC(c1ccc(Cl)cc1)c1ccccn1.O=C(O)/C=C\C(=O)O (stereo unspecified) [CARBINOXAMINE MALEATE] | 12.89 | 0.99 | 0.28 |
| NCC(=O)CCC(=O)O [AMINOLEVULINIC ACID] | 13.51 | 0.21 | -6.69 |
| CC[N+](C)(CC)CCOC(=O)C(O)(c1ccccc1)C1CCCCC1.[Br-] (stereo unspecified) [OXYPHENONIUM BROMIDE] | 20 | 2.42 | -6.44 |
| CC(=O)/N=c1/sc(S(N)(=O)=O)nn1C [METHAZOLAMIDE] | 3.3 | 3.37 | -3.07 |
| O=C1CN(/N=C/c2ccc(-c3ccc([N+](=O)[O-])cc3)o2)C(=O)[N-]1.[Na+] [DANTROLENE SODIUM] | 2.98 | 0.63 | 5.43 |
| CCN(CC)CCNC(=O)c1cc(Cl)c(N)cc1OC.Cl | 10.19 | 3.69 | -1.39 |
| O=C(O)CCNC(=O)c1ccc(N=Nc2ccc(O)c(C(=O)O)c2)cc1 | 9.82 | 4.41 | -5.87 |
| COc1nc(C)nc(Cl)c1NC1=NCCN1.Cl [MOXONIDINE HYDROCHLORIDE] | 3.54 | 3.01 | 0.52 |
| CCN(CC)CCNC(=O)c1ccc(N)cc1.Cl [PROCAINAMIDE HYDROCHLORIDE] | -3.79 | 0.33 | 3.84 |
| Nc1nc2c(ncn2COCCO)c(=O)[nH]1 [ACYCLOVIR] | 6.29 | 4.6 | -1.27 |
| CC(=O)OCC(=O)[C@@]1(O)CC[C@H]2[C@@H]3CCC4=CC(=O)C=C[C@]4(C)[C@H]3[C@@H](O)C[C@@]21C [PREDNISOLONE ACETATE] | 12.95 | 0.73 | -1.37 |

| SMILES | Inhibition (Klebsiella pneumoniae) [%] | Inhibition (Candida albicans) [%] | Inhibition (Cryptococcus neoformans) [%] |
| --- | --- | --- | --- |
| CC(=O)[C@H]1CC[C@H]2[C@@H]3C[C@H](C)C4=CC(=O)CC[C@]4(C)[C@H]3[C@@H](O)C[C@]12C [MEDRYSONE] | 12.23 | 1.89 | -4.18 |
| CCOC(=O)c1ccc(OC(=O)CCCCCN=C(N)N)cc1.CS(=O)(=O)O | 15.95 | 3.2 | -7.27 |
| Nc1c2c(nc3c1CCC3)CCCC2 [IPIDACRINE] | 15 | 3.22 | -0.69 |
| CCCc1c(OCCCCc2nnn[nH]2)ccc(C(C)=O)c1O [TOMELUKAST] | 5.45 | 4.49 | 3.29 |
| CCCCC(=O)N(Cc1ccc(-c2ccccc2-c2nnn[nH]2)cc1)[C@H](C(=O)O)C(C)C | 7.53 | 3.96 | -1.97 |
| N[C@@H](Cc1cc(I)c(Oc2cc(I)c(O)c(I)c2)c(I)c1)C(=O)O [LEVOTHYROXINE] | 0.79 | 21.1 | -5.43 |
| CCN1CCC[C@H]1CNC(=O)c1c(O)c(Cl)cc(Cl)c1OC [RACLOPRIDE] | 6.89 | 2.44 | 1.03 |
| Oc1ccc(/C=C/c2cc(O)cc(O)c2)cc1 [RESVERATROL] | 12.99 | 2.92 | -4.32 |
| COC(=O)C1=C(C)NC(C)=C(C(=O)OC(C)C)C1c1cccc2nonc12 (stereo unspecified) [ISRADIPINE] | 7.21 | 4.43 | -5.25 |
| NS(=O)(=O)c1cc2c(cc1C(F)(F)F)NC(Cc1ccccc1)NS2(=O)=O (stereo unspecified) [BENDROFLUMETHIAZIDE] | 6.67 | 3.76 | -1.07 |
| CN(C)c1nc(N(C)C)nc(N(C)C)n1 [ALTRETAMINE] | 4.59 | 4.65 | -7.07 |
| C[C@]12C=CC(=O)C=C1CC[C@@H]1[C@@H]2[C@@H](O)C[C@@]2(C)[C@H]1CC[C@]2(O)C(=O)CO [PREDNISOLONE] | 15.03 | 1.1 | -7.92 |
| O=C1N[C@H](C(=O)O)CS1 [PROCYSTEINE] | 8.75 | 3.85 | -5.5 |
| OCCN1CCN(CCCN2c3ccccc3Sc3ccc(Cl)cc32)CC1 [PERPHENAZINE] | 14.78 | 3.82 | 23.91 |
| COc1cc(N)c(Cl)cc1C(=O)N[C@@H]1CCN(CCCOc2ccc(F)cc2)C[C@@H]1OC.O [(R,S)-CISAPRIDE MONOHYDRATE] | 7.83 | 1.98 | 3.24 |
| CC(=O)Nc1ccc(CC(=O)O)cc1 [ACTARIT] | 4.76 | -0.65 | 4.09 |
| C[C@@H]1C[C@H]2[C@@H]3CCC4=CC(=O)C=C[C@]4(C)[C@@]3(F)[C@@H](O)C[C@]2(C)[C@H]1C(=O)CO [DESOXIMETASONE] | 9.74 | 2.64 | 2.06 |
| Cl.OC(CCN1CCCC1)(c1ccccc1)C1CCCCC1 (stereo unspecified) [PROCYCLIDINE HYDROCHLORIDE] | 8.43 | 4.68 | -10.03 |
| CC(C)NCC(O)c1cc(O)cc(O)c1 (stereo unspecified) [METAPROTERENOL] | 7.02 | 1.29 | 0.32 |
